Binding signal data for 7 sequences are collected here from paper PMC7862700, “An all-to-all approach to the identification of sequence-specific readers for epigenetic DNA modifications on cytosine”.

Common to all, as to test: DAPPL (digital affinity profiling via proximity ligation, sequencing); 10 mM Tris-HCl pH 7.5, 50 mM NaCl, 1 mM DTT, 4% glycerol, room temperature, 30 min; GST-TFs on glutathione beads, 16-mer random dsDNA library, 0.1% formaldehyde crosslink after washing; high values mean tight binding
What all share (settings): protein: recombinant; tags: N-terminal GST; dsDNA, one strand shown

Experiment [1] addresses T1, FLI1 (Homo sapiens, UniProt Q01543 1-452).
T1 sequence: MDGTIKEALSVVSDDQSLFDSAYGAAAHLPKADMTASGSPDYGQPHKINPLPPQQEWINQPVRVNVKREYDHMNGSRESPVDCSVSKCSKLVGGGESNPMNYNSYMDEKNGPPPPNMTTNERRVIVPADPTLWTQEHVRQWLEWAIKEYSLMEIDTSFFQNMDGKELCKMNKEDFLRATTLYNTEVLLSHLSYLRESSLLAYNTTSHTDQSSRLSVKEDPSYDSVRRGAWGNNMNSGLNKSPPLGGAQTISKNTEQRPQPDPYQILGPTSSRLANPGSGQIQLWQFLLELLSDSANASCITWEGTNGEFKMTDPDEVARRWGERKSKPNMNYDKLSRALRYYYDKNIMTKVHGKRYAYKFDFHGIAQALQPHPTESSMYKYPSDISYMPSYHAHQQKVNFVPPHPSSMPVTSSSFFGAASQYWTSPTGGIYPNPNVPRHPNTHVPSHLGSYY
The method in brief: (§1)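 Pools were built from human transcription factors expressed in yeast as GST fusions, captured on glutathione beads and DNA-barcoded, along with a tag-only sample. Incubation with 200 nmole of a 16-mer random double-stranded DNA library lasted 30 min at room temperature in Tris/NaCl/DTT/glycerol buffer, and was followed by washing, 0.1% formaldehyde crosslinking, proximity ligation, PCR amplification and Illumina NextSeq500 sequencing. Binding signal is the quotient of each hexamer's read frequency for a factor and its frequency for the tag-only sample.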

For experiment [2], the target named is T2, ELK1 (Homo sapiens, UniProt P19419 1-428).
T2 sequence: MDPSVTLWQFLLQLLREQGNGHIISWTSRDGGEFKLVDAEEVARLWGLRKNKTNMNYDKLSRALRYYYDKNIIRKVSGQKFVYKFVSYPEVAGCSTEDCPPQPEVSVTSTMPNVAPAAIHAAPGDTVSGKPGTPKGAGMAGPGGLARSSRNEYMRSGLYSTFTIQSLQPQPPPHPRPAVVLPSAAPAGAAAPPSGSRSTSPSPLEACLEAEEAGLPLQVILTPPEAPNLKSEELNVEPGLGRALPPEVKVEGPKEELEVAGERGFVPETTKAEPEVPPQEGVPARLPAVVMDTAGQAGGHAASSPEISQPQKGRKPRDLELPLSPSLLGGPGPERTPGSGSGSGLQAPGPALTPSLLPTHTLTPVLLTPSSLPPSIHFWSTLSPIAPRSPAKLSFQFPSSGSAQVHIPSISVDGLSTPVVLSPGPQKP
The procedure, abridged:
as §1

For experiment [3], the target named is T3, GABPA (Homo sapiens, UniProt Q06546 1-454).
T3 sequence: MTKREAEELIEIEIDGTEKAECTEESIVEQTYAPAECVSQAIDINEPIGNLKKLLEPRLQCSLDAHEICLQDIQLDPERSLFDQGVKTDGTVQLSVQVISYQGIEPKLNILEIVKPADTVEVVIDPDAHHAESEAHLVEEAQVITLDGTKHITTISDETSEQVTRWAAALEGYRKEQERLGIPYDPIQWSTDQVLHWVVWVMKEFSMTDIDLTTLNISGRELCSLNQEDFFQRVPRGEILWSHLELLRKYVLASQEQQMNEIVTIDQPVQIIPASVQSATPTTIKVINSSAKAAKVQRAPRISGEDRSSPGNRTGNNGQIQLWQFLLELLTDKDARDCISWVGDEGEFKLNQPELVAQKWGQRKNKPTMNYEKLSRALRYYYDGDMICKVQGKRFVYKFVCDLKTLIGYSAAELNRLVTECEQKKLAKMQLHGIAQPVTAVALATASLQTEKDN
The procedure, abridged:
as §1

Experiment [4] addresses T4, ERG (Homo sapiens, UniProt P11308 1-479).
T4 sequence: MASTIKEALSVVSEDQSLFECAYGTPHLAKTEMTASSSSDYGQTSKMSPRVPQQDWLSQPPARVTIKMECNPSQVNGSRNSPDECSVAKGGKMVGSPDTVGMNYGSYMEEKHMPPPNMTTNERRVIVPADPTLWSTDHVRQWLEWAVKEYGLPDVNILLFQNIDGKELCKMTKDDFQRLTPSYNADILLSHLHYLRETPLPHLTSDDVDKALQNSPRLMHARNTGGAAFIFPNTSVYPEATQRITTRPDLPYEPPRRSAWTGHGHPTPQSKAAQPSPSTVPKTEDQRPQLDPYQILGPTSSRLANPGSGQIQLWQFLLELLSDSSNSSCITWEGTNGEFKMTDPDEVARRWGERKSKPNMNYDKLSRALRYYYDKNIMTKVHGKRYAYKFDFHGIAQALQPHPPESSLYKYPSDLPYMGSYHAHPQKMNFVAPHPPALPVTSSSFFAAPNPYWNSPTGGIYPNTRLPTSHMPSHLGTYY
The method in brief:
as §1

For experiment [5], the target named is ELF1 (Homo sapiens, UniProt P32519 1-619). The procedure, abridged:
as §1

Experiment [6] concerns the target T5, EHF (Homo sapiens, UniProt Q9NZC4 1-300).
T5 sequence: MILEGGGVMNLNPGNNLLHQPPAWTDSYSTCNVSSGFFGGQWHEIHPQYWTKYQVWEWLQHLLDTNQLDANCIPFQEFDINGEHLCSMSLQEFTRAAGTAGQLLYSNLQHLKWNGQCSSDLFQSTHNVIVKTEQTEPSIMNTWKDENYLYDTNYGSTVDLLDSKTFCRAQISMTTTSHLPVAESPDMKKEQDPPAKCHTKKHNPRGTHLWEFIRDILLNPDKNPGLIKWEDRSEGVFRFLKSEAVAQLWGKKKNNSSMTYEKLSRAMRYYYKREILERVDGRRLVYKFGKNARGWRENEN
The method in brief:
as §1

Experiment [7] addresses SPI1 (Homo sapiens, UniProt P17947 1-270). The procedure, abridged:
as §1

Experiment [8] addresses SPIB (Homo sapiens, UniProt Q01892 1-262). The method in brief:
as §1

Experiment [9] concerns the target T6, ELK3 (Homo sapiens, UniProt P41970 1-407).
T6 sequence: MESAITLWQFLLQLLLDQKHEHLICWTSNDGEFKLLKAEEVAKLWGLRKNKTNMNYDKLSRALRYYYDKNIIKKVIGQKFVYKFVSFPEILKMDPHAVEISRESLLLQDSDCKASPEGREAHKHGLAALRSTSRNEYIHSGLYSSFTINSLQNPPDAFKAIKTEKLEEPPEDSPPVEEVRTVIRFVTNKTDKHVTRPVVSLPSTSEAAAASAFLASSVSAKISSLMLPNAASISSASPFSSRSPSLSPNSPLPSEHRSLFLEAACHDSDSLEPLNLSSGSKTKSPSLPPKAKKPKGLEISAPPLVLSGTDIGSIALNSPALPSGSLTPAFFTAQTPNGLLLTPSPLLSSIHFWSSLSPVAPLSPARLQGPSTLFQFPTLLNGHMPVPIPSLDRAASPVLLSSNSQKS
The method in brief: as §1

SPIB, sequence (Q01892 whole entry): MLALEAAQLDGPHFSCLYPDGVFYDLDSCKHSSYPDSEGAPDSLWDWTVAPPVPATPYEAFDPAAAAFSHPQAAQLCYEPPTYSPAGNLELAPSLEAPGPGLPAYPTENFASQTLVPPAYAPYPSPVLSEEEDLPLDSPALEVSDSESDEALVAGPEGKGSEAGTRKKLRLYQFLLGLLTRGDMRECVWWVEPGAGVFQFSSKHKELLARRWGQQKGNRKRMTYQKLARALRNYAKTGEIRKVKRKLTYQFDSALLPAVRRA
ELF1, sequence (P32519 whole entry): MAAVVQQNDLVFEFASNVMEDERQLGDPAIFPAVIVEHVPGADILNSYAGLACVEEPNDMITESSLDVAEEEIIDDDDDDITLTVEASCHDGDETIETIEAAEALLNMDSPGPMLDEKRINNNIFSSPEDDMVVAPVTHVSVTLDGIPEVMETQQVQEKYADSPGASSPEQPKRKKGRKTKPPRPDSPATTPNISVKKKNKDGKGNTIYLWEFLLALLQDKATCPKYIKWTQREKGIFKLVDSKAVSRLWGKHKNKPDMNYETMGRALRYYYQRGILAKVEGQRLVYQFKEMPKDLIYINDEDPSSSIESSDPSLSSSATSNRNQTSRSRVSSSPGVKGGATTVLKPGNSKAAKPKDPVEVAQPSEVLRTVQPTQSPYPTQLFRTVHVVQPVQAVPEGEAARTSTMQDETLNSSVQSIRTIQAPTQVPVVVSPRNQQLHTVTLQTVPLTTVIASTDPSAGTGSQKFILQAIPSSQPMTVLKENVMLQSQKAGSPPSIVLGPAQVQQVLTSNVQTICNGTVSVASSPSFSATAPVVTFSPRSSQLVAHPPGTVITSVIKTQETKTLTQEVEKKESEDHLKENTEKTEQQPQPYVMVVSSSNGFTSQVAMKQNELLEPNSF

On to GTCTCA, for which the binding signal in [1] is 1.34 fold enrichment (6-mer frequency, TF over GST control); in experiment [2] it was 1.32 fold enrichment (6-mer frequency, TF over GST control); in experiment [3], 1.35 fold enrichment (6-mer frequency, TF over GST control); in experiment [4] it was 1.36 fold enrichment (6-mer frequency, TF over GST control); in [5], 1.41 fold enrichment (6-mer frequency, TF over GST control); in experiment [6], 1.32 fold enrichment (6-mer frequency, TF over GST control). Also, the binding signal was 1.39 fold enrichment (6-mer frequency, TF over GST control) in [7]; 1.41 fold enrichment (6-mer frequency, TF over GST control) in experiment [8]; 1.32 fold enrichment (6-mer frequency, TF over GST control) in experiment [9].
Regarding AACCTC, the binding signal was 1.22 fold enrichment (6-mer frequency, TF over GST control) in [1]; 1.27 fold enrichment (6-mer frequency, TF over GST control) in [2]; 1.28 fold enrichment (6-mer frequency, TF over GST control) in experiment [3]; 1.23 fold enrichment (6-mer frequency, TF over GST control) in experiment [4]; 1.29 fold enrichment (6-mer frequency, TF over GST control) in experiment [5]; 1.2 fold enrichment (6-mer frequency, TF over GST control) in experiment [6]. Also, the binding signal is 1.2 fold enrichment (6-mer frequency, TF over GST control) in [7]; 1.19 fold enrichment (6-mer frequency, TF over GST control) in experiment [8]; 1.23 fold enrichment (6-mer frequency, TF over GST control) in experiment [9].
Consider AGATCC, for which the binding signal in [1] is 1.05 fold enrichment (6-mer frequency, TF over GST control); in experiment [2], 1.12 fold enrichment (6-mer frequency, TF over GST control); in [3], 1.09 fold enrichment (6-mer frequency, TF over GST control); in experiment [4], 1.15 fold enrichment (6-mer frequency, TF over GST control); in experiment [5] it was 1.1 fold enrichment (6-mer frequency, TF over GST control); in [6], 1.12 fold enrichment (6-mer frequency, TF over GST control). The binding signal in experiment [7] is 1.03 fold enrichment (6-mer frequency, TF over GST control); in experiment [8] it was 1.18 fold enrichment (6-mer frequency, TF over GST control); in [9] it was 1.1 fold enrichment (6-mer frequency, TF over GST control).
Consider ACACTT, for which the binding signal in experiment [1] was 1.63 fold enrichment (6-mer frequency, TF over GST control); in experiment [2] it was 1.7 fold enrichment (6-mer frequency, TF over GST control); in experiment [3] it was 1.53 fold enrichment (6-mer frequency, TF over GST control); in experiment [4], 1.8 fold enrichment (6-mer frequency, TF over GST control); in experiment [5] it was 1.69 fold enrichment (6-mer frequency, TF over GST control); in [6] it was 1.66 fold enrichment (6-mer frequency, TF over GST control). Further, the binding signal was 1.95 fold enrichment (6-mer frequency, TF over GST control) in [7]; 1.67 fold enrichment (6-mer frequency, TF over GST control) in [8]; 1.74 fold enrichment (6-mer frequency, TF over GST control) in experiment [9].
On to ACTAAT, for which the binding signal in experiment [1] is 1.33 fold enrichment (6-mer frequency, TF over GST control); in [2] it was 1.27 fold enrichment (6-mer frequency, TF over GST control); in experiment [3], 1.23 fold enrichment (6-mer frequency, TF over GST control); in experiment [4], 1.2 fold enrichment (6-mer frequency, TF over GST control); in experiment [5], 1.33 fold enrichment (6-mer frequency, TF over GST control); in experiment [6], 1.37 fold enrichment (6-mer frequency, TF over GST control). For the same sequence, the binding signal in [7] is 1.28 fold enrichment (6-mer frequency, TF over GST control); in experiment [8] it was 1.39 fold enrichment (6-mer frequency, TF over GST control); in experiment [9], 1.37 fold enrichment (6-mer frequency, TF over GST control).
With TACCAA, the binding signal in [1] was 1.14 fold enrichment (6-mer frequency, TF over GST control); in experiment [2] it was 1.17 fold enrichment (6-mer frequency, TF over GST control); in [3], 1.11 fold enrichment (6-mer frequency, TF over GST control); in experiment [4], 1.18 fold enrichment (6-mer frequency, TF over GST control); in [5] it was 1.21 fold enrichment (6-mer frequency, TF over GST control); in experiment [6], 1.13 fold enrichment (6-mer frequency, TF over GST control). For the same sequence, the binding signal in experiment [7] was 1.16 fold enrichment (6-mer frequency, TF over GST control); in [8], 1.13 fold enrichment (6-mer frequency, TF over GST control); in experiment [9], 1.05 fold enrichment (6-mer frequency, TF over GST control).
Turning to AGCACT, the binding signal was 1.38 fold enrichment (6-mer frequency, TF over GST control) in [1]; 1.52 fold enrichment (6-mer frequency, TF over GST control) in experiment [2]; 1.41 fold enrichment (6-mer frequency, TF over GST control) in experiment [3]; 1.48 fold enrichment (6-mer frequency, TF over GST control) in experiment [4]; 1.4 fold enrichment (6-mer frequency, TF over GST control) in experiment [5]; 1.36 fold enrichment (6-mer frequency, TF over GST control) in [6]. The binding signal was 1.4 fold enrichment (6-mer frequency, TF over GST control) in experiment [7]; 1.44 fold enrichment (6-mer frequency, TF over GST control) in experiment [8]; 1.62 fold enrichment (6-mer frequency, TF over GST control) in experiment [9].
